From PubChem BioAssay (Tox21)
Inconclusive results are not listed. Values without a mark were called inactive. The source made the active and inactive calls. Calls come from the whole dose curve; as a rule, active = well fitted cell-killing curve with a large enough effect in the repeat runs; inconclusive = weak or mixed curves, or effect the other way; inactive = flat fitted curve, though single readings scatter.

Assay: qHTS RealTime-Glo MT Cell Viability Assay in HEK293 cells - 24 hour (AID 1224886); for activity change, negative = cytotoxicity: top concentration of the series differs between compounds
Conditions: RealTime-Glo luminescence; series mostly up to 76.8 µM; activity change, negative = cytotoxicity: at the top concentration
Procedure, shortened: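 Reads taken at 0, 8, 16, 24, 32 and 40 h from the same wells. HEK293 cells (600/well) carried RealTime-Glo reagents from seeding, with compound added after a 5 h settle at 37 C.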
% is set by controls: 0 for no effect and ±100 for the full control effect; potency is the fitted concentration of half-maximal effect.
Note: nearly all actives have a fitted effect of over 50% in size.

SMILES	activity change, negative = cytotoxicity	Potency
CC(=O)OCCC(C)CC(C)(C)C (configuration not stated)	-23.3%	
ClC1=C(Cl)C1(Cl)Cl	-6.11%	
O=C(O)CN1C(=O)c2cccc3cccc(c23)C1=O	7% [at 35.3 µM]	
CCCCCCCC/C=C\CCCCCCCC(=O)OCCO	-10.2%	
CS(=O)(=O)c1ccc([C@@H](C[C@H]2CCC(=O)C2)C(=O)Nc2cnccn2)cc1Cl	2.44%	
Cc1ccc2nc(N)[nH]c(=O)c2c1Sc1ccncc1	-27.7% [at 35.3 µM]	
CC(C)Cc1ccc(CC(=O)O)cc1	5.03% [at 35.3 µM]	
O=[N+]([O-])C1(Br)COCOC1		38.9 µM (active)
CCCCCCCCCCCCCCCCCC(=O)OCC(CC)CCCC (configuration not stated)	1.92%	
CC12CC3CC(C)(C1)CC(N)(C3)C2	-1.36% [at 35.3 µM]	
CC/C=C\C/C=C\C/C=C\CCCCCCCC(=O)OCC	-11%	
O=C(O)c1cccc(C[C@@H]2COc3ccc(OCc4nc5cc(F)ccc5s4)cc3[C@@H]2O)c1	5.9%	
Cc1ccc(N(CCO)CCO)cc1	2.1%	
CC1CCC(C(C)CS)CC1S (configuration not stated)	-0.602%	
COC(=O)CC(C(C)=O)C(=O)OC (configuration not stated)	8.39%	
O[C@@H](CNC[C@H](O)[C@H]1CCc2cc(F)ccc2O1)[C@@H]1CCc2cc(F)ccc2O1		19 µM (active)
Cc1c[nH]c2ccccc12	16.7% [at 35.3 µM]	

SMILES	activity change, negative = cytotoxicity	Potency
COc1ccc(C)cc1	8.8%	
COc1ccc(/C=C/C(=O)c2ccc(OC)cc2OC)cc1	-18.4% [at 35.3 µM]	
CC(C)(C)NCC(O)COc1cccc2c1C[C@H](O)[C@H](O)C2 (some centres not stated)	3.58% [at 35.3 µM]	
CC(=O)OCC(=O)[C@@]1(OC(C)=O)[C@@H](C)C[C@H]2[C@@H]3C[C@H](F)C4=CC(=O)C=C[C@]4(C)[C@@]3(F)[C@@H](O)C[C@@]21C	-19.1% [at 35.3 µM]	
O=C(O)c1cc(Cl)cc(Cl)c1O	-3.61%	
CCOC(=O)Oc1ccc(CCNC(=O)[C@H](CCSC)NC(C)=O)cc1OC(=O)OCC	12.6% [at 35.3 µM]	
CCN(Cc1cccc(S(=O)(=O)O)c1)c1ccc(C(=C2C=CC(=[N+](CC)Cc3cccc(S(=O)(=O)O)c3)C=C2)c2ccc(O)cc2S(=O)(=O)[O-])cc1	7.48% [at 35.3 µM]	
COC(CC(C)CCCC(C)(C)O)OC (configuration not stated)	3.67%	
Oc1cccc2[nH]ccc12	9.69% [at 35.3 µM]	
CCN(CC)CC(=O)Nc1c(C)cccc1C(=O)OC	1.61% [at 35.3 µM]	
CCN(CC)CCNC(=O)c1cc(Cl)c(N)cc1OC	-7.94% [at 35.3 µM]	
CCCCOC(=O)CCCCC(=O)OCCCC	0.732%	
CN(C)CC/C=C1\c2ccccc2Sc2ccc(Cl)cc21		23.9 µM (active)
CCN(CC)c1cccc(O)c1	0.604%	
CC1=CC[C@@]23C[C@@H]1C(C)(C)[C@@H]2CC[C@H]3C	-0.903%	
O=C(c1ccccc1)C1CCC1	9.94%	

Assay: qHTS RealTime-Glo MT Cell Viability Assay in HEK293 cells - 8 hour (AID 1224887); for activity change, negative = cytotoxicity: top concentration of the series differs between compounds
Conditions: RealTime-Glo luminescence; series mostly up to 76.8 µM; activity change, negative = cytotoxicity: at the top concentration
Procedure, shortened: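 Tox21 screen in HEK293 using RealTime-Glo MT chemistry, with cells and reagent co-dispensed. Luminescence proportional to viable cell number was captured at intervals during 40 h compound exposure at 37 C.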

SMILES	activity change, negative = cytotoxicity	Potency
CC(=O)OCCC(C)CC(C)(C)C (configuration not stated)	10.3%	
ClC1=C(Cl)C1(Cl)Cl	-0.162%	
O=C(O)CN1C(=O)c2cccc3cccc(c23)C1=O	6.36% [at 35.3 µM]	
CS(=O)(=O)c1ccc([C@@H](C[C@H]2CCC(=O)C2)C(=O)Nc2cnccn2)cc1Cl	4.14%	
Cc1ccc2nc(N)[nH]c(=O)c2c1Sc1ccncc1	-17.9% [at 35.3 µM]	
CC(C)Cc1ccc(CC(=O)O)cc1	0.259% [at 35.3 µM]	
O=[N+]([O-])C1(Br)COCOC1		49 µM (active)
CC12CC3CC(C)(C1)CC(N)(C3)C2	0.228% [at 35.3 µM]	
CC/C=C\C/C=C\C/C=C\CCCCCCCC(=O)OCC	-19.4%	
CN1CCCN(C(c2ccccc2)c2ccc(Cl)cc2)CC1 (configuration not stated)	1.06% [at 35.3 µM]	
O=C(O)c1cccc(C[C@@H]2COc3ccc(OCc4nc5cc(F)ccc5s4)cc3[C@@H]2O)c1	1.69%	
Cc1ccc(N(CCO)CCO)cc1	7.33%	
COC(=O)CC(C(C)=O)C(=O)OC (configuration not stated)	1.06%	
c1ccc(CCCc2ccncc2)cc1	-26.9%	
